# High-throughput results from PubChem BioAssay.
# GLP1R inv ag: GLP-1 receptor (human) inverse agonism; Potency, µM (series often up to 38.3 µM), for inactives: top-dose activity change, negative = inhibition, most hits filed as inhibitors; 410,000 tested, 1.6% active; P43220; AID 624417; HEK293 GLP-1R CRE-luciferase, luminescence, 24 h; GLP-1R form is constitutively active; also: potency is read from the fitted curve at half-maximal effect; % is scaled to controls: 0 for no effect and ±100 for the full control effect; nearly all actives have a fitted effect of over 55% in size
#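 Constitutively active GLP-1R drives a cAMP-responsive luciferase in stably transfected HEK293 cells; test compounds are added after overnight (12 h) attachment and left 24 hr, and signal loss in luminescence marks inhibition.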
# TRPML1 ag: human mucolipin-1 channel agonism | Q9GZU1 | TRPML1-expressing cells, Ca2+ dye fluorescence, FDSS | activation, % (test concentration not listed) | 410,000 tested, 0.12% active | AID 624414; in the data active = activation above about 50%; inconclusive = mostly about 30% to 49%; also: 0% is about no effect
# Target sequence (Q9GZU1 whole entry, looked up): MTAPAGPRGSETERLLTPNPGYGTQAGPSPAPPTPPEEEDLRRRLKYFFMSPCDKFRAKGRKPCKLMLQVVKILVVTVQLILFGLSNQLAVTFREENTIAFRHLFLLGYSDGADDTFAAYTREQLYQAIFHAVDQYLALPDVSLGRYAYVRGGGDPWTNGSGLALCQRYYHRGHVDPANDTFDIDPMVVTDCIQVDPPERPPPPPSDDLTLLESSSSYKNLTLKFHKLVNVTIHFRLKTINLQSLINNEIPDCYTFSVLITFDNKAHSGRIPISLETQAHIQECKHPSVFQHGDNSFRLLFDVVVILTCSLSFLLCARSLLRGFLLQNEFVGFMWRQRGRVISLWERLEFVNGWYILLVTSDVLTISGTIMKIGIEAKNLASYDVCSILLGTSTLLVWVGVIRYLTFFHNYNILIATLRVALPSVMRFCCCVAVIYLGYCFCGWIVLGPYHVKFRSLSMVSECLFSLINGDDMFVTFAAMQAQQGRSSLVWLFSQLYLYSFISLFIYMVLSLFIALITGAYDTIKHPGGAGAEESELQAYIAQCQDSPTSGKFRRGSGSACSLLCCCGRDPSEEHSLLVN
#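 Kinetic FDSS Ca2+ read in Tet-induced TRPML1-DL cells (ABD Ca8 dye plus quencher, 45-90 min RT loading): baseline, then compound, then 110 s agonist window; EC80 agonist 54-4 at 4uM final added afterwards for a 110 s antagonist window.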
# HEK293 tox: cytotoxicity in counter-screen for GLP-1R inverse agonists; Potency, µM (doses to about 38.3 µM), without a hit: top-dose activity change, negative = inhibition, most hits filed as inhibitors; HEK293 cAMP-luciferase reporter cells, luminescence, 24 h; 410,000 tested, 0.13% active;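 also: loss of luciferase light is scored as toxicity; potency is read from the fitted curve at half-maximal effect; % is scaled to controls: 0 for no effect and ±100 for the full control effect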
#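 MLSMR compounds, 24 hr on cells at 37 deg C/5% CO2; luminescence after luciferase reagent (12 min RT). Inhibition counted as the undesired cytotoxic outcome.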
# GLP1R ag: GLP-1 receptor (human) agonism; HEK293 GLP-1R CRE-luciferase, luminescence, 4-6 h; cells express a hypersensitive GLP-1R form; AID 624172; Potency, µM (series often up to 45.6 µM), without a hit: at the highest dose activation, actives largely listed as activators; 380,000 tested, 0.007% active; P43220; also: potency is read from the fitted curve at half-maximal effect; % of control where 0% means no effect
# TRPML1 blocker: inhibitors of human TRPML1 channel. TRPML1-inducible cells, Ca2+ dye fluorescence, FDSS; active compounds read low; inhibition of EC80 agonist-evoked calcium signal. Q9GZU1. 390,000 tested, 0.02% active. activity change, negative = inhibition, % (no concentration beside the values); in the data active = activity change below about -50%; inconclusive = between about -30% and that limit;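 also: stimulus is agonist 54-4 at its EC80 concentration; % is scaled to controls: 0 for no effect and ±100 for the full control effect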
#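 TRPML1-DL cells, Tet-induced overnight (~16 h, 37 °C) at 1,500 cells/well, were loaded with Ca8 no-wash dye plus quencher for 45-90 min at room temperature. Compounds were pinned during FDSS kinetic reading; agonist 54-4 at EC80 (4 uM final) then added.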
# The depositor's hits bear a star; ? = inconclusive; · = not tested or not shown; [ ] = dose if it differs, or a comment. A selection: hits, their analogues and other compounds. The true share with any hit is near 1.8%. Unless noted, calls follow the shape of the dose curve; as a rule, active = well fitted curve in the direction sought with a large enough effect; inconclusive = small, poorly fitted or top-dose-only effect, or another doubt; inactive = no such curve, though single readings can be large; an effect the other way counts as inactive or inconclusive.
SMILES,GLP1R inv ag,TRPML1 ag,HEK293 tox,GLP1R ag,TRPML1 blocker
CCCSc1cc(OC)c(CCN)cc1OC,·,·,·,9%[110 µM],·
Cc1ccc(C(C)C)c(OCC(=O)Nc2cc(-c3nc4ccccc4[nH]3)ccc2C)c1,?,1,?,·,-10
CC(C)(C)OC(=O)N(CCc1ccccc1)Cc1ccc(OCc2cccc(NC(=O)c3ccccc3)c2)cc1,7.9µM*,3,3%,6%,-1
C=CCS(=O)(=O)N1CCC(CCOc2ccccc2)(C(=O)OCC)CC1,?,0,-1%,7%,1
O=c1c2ccccc2nc(-c2ccccc2)n1-c1cccc(O)c1,1µM*,0,-12%,-1%,-5
CCOc1cc(CNC(C)(C)CO)cc(Br)c1OCc1ccc(Cl)cc1Cl,5µM*,1,?,-16%,-2
Cc1cccc(NP(=O)(Oc2ccccc2)Oc2ccccc2)c1C,10µM*,0,-13%,5%,-5
CC[C@@H](C(=O)[C@@H](C)[C@@H](O)[C@H](C)[C@@H]1O[C@@H]([C@@H](CC)C(=O)O)CC[C@@H]1C)[C@H]1O[C@]2(C=C[C@@H](O)[C@]3(CC[C@@](C)([C@H]4CC[C@](O)(CC)[C@H](C)O4)O3)O2)[C@H](C)C[C@@H]1C,?,0,4µM*,-16%,25
CC(C)c1cccc(C(C)C)c1OC(=O)NC(=O)c1c(F)cccc1F,8.9µM*,22,11%,-3%,-20
CCOC(=O)c1cc(-c2ccc(F)cc2)n(CC(=O)Nc2nccs2)c1C,?,0,?,1%,-11
Cc1cc(C(=O)CCl)c(C)n1-c1c(C)n(C)n(-c2ccccc2)c1=O,?,0,?,-5%,19
CN(C(=O)Oc1ccc(C(=O)c2ccc(Cl)cc2)cc1)c1ccccc1,10µM*,0,-4%,1%,1
O=c1c2ccccc2nc(-c2ccccc2F)n1-c1ccccc1,?,0,-13%,9%,-7
COc1cccc(OP(=O)(Nc2ccccc2)Oc2cccc(OC)c2)c1,10µM*,4,?,7%,27
